Growth inhibition data for 21 compounds are collected here from PubChem BioAssay (NCI).

The structures appear in SMILES notation. About 79,000 compounds went through this panel and 15% of them were active in at least one assay; those are over-represented in the sample as a whole. A number with no mark means an inactive call. Active and inactive are the calls of the source. Rule as the data show it: active = growth inhibition above about 70%; inactive = the rest.

Assay [1] can be described thus: NCI Yeast Anticancer Drug Screen. Data for the rad50 strain (AID 155).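 Also: 0% = growth of vehicle-only cultures of the same strain.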 As to conditions: S. cerevisiae rad50 strain growth inhibition; at 50.0 µM; stronger effect = higher value. The essentials:
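Genetically altered yeast (DNA repair pathway); compound treatment; growth inhibition vs vehicle ctrl.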

A short description of assay [2]: NCI Yeast Anticancer Drug Screen. Data for the mec2-1 strain (AID 157). As to conditions: S. cerevisiae mec2-1 strain, at 50.0 µM, stronger effect = higher value. The method, boiled down:
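Test agents were screened against the mec2-1 yeast strain, with defined DNA repair or cell cycle alteration. Growth was scored as inhibition against vehicle-only controls.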

Assay [3] can be described thus: NCI Yeast Anticancer Drug Screen. Data for the sgs1 mgt1 strain (AID 161).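 Also: 0% = growth of cultures given vehicle only.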 The settings on record: S. cerevisiae sgs1 mgt1 strain, at 50.0 µM, stronger effect = higher value. The method, boiled down:
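Genetically altered yeast, compound exposure, growth inhibition relative to vehicle.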

Assay [4] is described as follows: NCI Yeast Anticancer Drug Screen. Data for the cln2 rad14 strain (AID 165).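 Also: 0% = growth equal to vehicle treated cultures.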 The settings on record: S. cerevisiae cln2 rad14 strain, at 50.0 µM, stronger effect = higher value. The method, boiled down:
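Growth of compound-exposed yeast (cln2 rad14 genotype) measured and expressed as inhibition relative to vehicle.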

Assay [5] is described as follows: NCI Yeast Anticancer Drug Screen. Data for the bub3 strain (AID 167). The settings on record: S. cerevisiae bub3 mutant strain, at 50.0 µM, stronger effect = higher value. The essentials:
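Yeast carrying a defined mutation is treated with each compound, and growth is compared with that of vehicle-exposed cells to give inhibition.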

The nature of assay [6]: NCI Yeast Anticancer Drug Screen. Data for the mlh1 rad18 strain (AID 175). As to conditions: S. cerevisiae mlh1 rad18 strain growth inhibition; at 50.0 µM; stronger effect = higher value. The method, boiled down:
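In this whole-cell yeast screen, a strain with altered DNA damage repair is challenged with compound, and its growth is measured against matched vehicle-treated controls.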

Consider `C=Cc1ccc(OC2OC(CO)C(OC3OC(CO)C(O)C(O)C3O)C(O)C2O)cc1` (stereo unspecified), for which the growth inhibition in assay [1] was 14.7%; in assay [2] it was -18.9%; in assay [3] it was -1.1%; in assay [4] it was -58.9%; in assay [5], -0.35%; in assay [6], -2.8%.

Take `CC1OC(OC2C(OC(=O)[C@@H]3CC(C)(C)C[C@@H]4C5=CC[C@@H]6[C@@]7(C)C[C@H](O)[C@H](OC8OC(CO)C(O)C(O)C8O)[C@@](C)(CO)C7[C@H](O)C[C@@]6(C)[C@]5(C)C[C@@H](O)[C@H]43)OCC(O)C2O)C(O)C(O)C1O` (stereo partly specified): the growth inhibition in assay [1] is -23.9%; in assay [2] it was -21.6%; in assay [3], -9.35%; in assay [4], 13.2%; in assay [5] it was 1%; in assay [6], -49.7%.

On to `C=CC1(c2ccc(Cl)c(Cl)c2)OCCO1`, for which the growth inhibition in assay [1] was -11.3%; in assay [2], 15.8%; in assay [3] it was 15%; in assay [4], -6.5%; in assay [5], 9.55%; in assay [6], 25.4%.

For the compound `C=CCN1C=CC=C/C1=C\C=C(/C#N)C(=O)OCC`, the growth inhibition in assay [1] was 10.8%; in assay [2], 12.7%; in assay [3] it was 7.8%; in assay [4], -15.2%; in assay [5] it was -8.65%; in assay [6] it was 7.35%.

Take `CC1(C)CC2(C)NCCN2C(=S)N1` (stereo unspecified): the growth inhibition was 3.25% in assay [1]; 2.3% in assay [2]; 15.8% in assay [3]; 12.2% in assay [4]; -5.45% in assay [5]; -7.8% in assay [6].

As to `Clc1ccccc1C=NCCN=Cc1ccccc1Cl`, the growth inhibition is -1.75% in assay [1]; -14.8% in assay [2]; -3.5% in assay [3]; 0.5% in assay [4]; 3.4% in assay [5]; 1.15% in assay [6].

Turning to `Cc1nn(C(=S)S)c(C)c1N=Nc1ccc(O)cc1`, the growth inhibition is 9.3% in assay [1]; 10.5% in assay [2]; 16.9% in assay [3]; -16.7% in assay [4]; 5.35% in assay [5]; 18.6% in assay [6].

For `O=C1c2c(/C=C/c3ccc(Cl)c(Cl)c3)nc3ccccc3c2C(=O)N1CCN1CCCCC1`, the growth inhibition was 89.3% (active) in assay [1]; 50.6% in assay [2]; 83.2% (active) in assay [3]; 17.9% in assay [4]; 18.4% in assay [5]; 79.3% (active) in assay [6].

In the case of `CCCCCCCCNC=O`, the growth inhibition was 26.1% in assay [1]; 11.1% in assay [2]; 9.45% in assay [3]; 1.1% in assay [4]; 13.1% in assay [5]; 20.8% in assay [6].

Regarding `Nc1ccc(OCC(O)CN2CCN(c3ccccc3)CC2)cc1` (stereo unspecified), the growth inhibition in assay [1] is 7.45%; in assay [2], 4.15%; in assay [3], 6.65%; in assay [4], -3.85%; in assay [5], 10.6%; in assay [6], 4.1%.

In the case of `O=c1cc(-c2ccccc2Cl)[nH]c2cc3c(cc12)OCO3`, the growth inhibition was 14.1% in assay [1]; -26.3% in assay [2]; 21.9% in assay [3]; -6.95% in assay [4]; 12.6% in assay [5]; -39.8% in assay [6].

On to `COc1ccc(CSC(=S)Nc2ccc(C)c(Cl)c2)cc1`, for which the growth inhibition in assay [1] is 26%; in assay [2], 18.2%; in assay [3], 18.6%; in assay [4], 10.1%; in assay [5], -3.35%; in assay [6] it was 17.2%.

Consider `CCOC(=O)/C=C/c1cccc(F)c1`, for which the growth inhibition in assay [1] is 19.2%; in assay [2], -5.25%; in assay [3], 7.85%; in assay [4], 12%; in assay [5] it was 12.2%; in assay [6], 10.5%.

As to `CC(=O)CC(=O)c1cc(C(C)=O)c(O)c(C(C)=O)c1`, the growth inhibition in assay [1] was -11.8%; in assay [2], 0.75%; in assay [3], 11%; in assay [4] it was -3.3%; in assay [5], -11.1%; in assay [6] it was 7.8%.

Regarding `Cc1nc(=S)c2[nH]c(=S)[nH]c2[nH]1`, the growth inhibition was -2.7% in assay [1]; -16.1% in assay [2]; -3.8% in assay [3]; -18.8% in assay [4]; -1.9% in assay [5]; -8.2% in assay [6].

Turning to `Cc1cc2c(=O)cc(-c3ccccc3)oc2c(C(N)=O)c1C`, the growth inhibition is 15.3% in assay [1]; 19.9% in assay [2]; 27.5% in assay [3]; -2.95% in assay [4]; 14.8% in assay [5]; 1.55% in assay [6].

`CCO/N=C(\N)c1ccccc1`: the growth inhibition in assay [1] is -8.4%; in assay [2], 1.75%; in assay [3], -2.5%; in assay [4], -18.9%; in assay [5] it was 0.95%; in assay [6], 3.25%.

With `NC(C(=O)O)c1ccccc1C(=O)O` (stereo unspecified), the growth inhibition in assay [1] was -21.4%; in assay [2], -19.9%; in assay [3], -13.4%; in assay [4], 0.8%; in assay [5], -7.8%; in assay [6], -21.9%.

In the case of `N#Cc1c(-c2ccccc2)nc(-c2ccccc2)sc1=S`, the growth inhibition in assay [1] is 12.1%; in assay [2] it was -0.7%; in assay [3], 42%; in assay [4], 4.55%; in assay [5], 48.1%; in assay [6], 73.8% (active).

With `Cc1ccc(C)c(NC(=O)CCC(=O)C(C#N)c2nc3ccccc3s2)c1` (stereo unspecified), the growth inhibition in assay [1] was 25.9%; in assay [2] it was -3.3%; in assay [3] it was -5.15%; in assay [4], 17.6%; in assay [5] it was 3.7%; in assay [6], -5.7%.

In the case of `COc1ccccc1CC(=O)O`, the growth inhibition in assay [1] was 27.9%; in assay [2] it was 2.15%; in assay [3], 16.4%; in assay [4] it was 17.3%; in assay [5] it was -1.85%; in assay [6] it was 0.05%.
